# The panel holds about 83,000 compounds, 20% with a hit somewhere; the sample as a whole holds those more often.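 Cells were grown in 96-well plates and exposed to the test compound at a single concentration for 48 hours; results are reported as percent growth, with values below 10 considered active.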 Unmarked numbers belong to inactive results. The source made the active and inactive calls.
# Tested on: HL-60(TB) leukemia
# Assay: NCI-60 one-dose screen, 48 h (100 = growth as untreated, 0 = no growth, -100 = all killed)
# Details: 10 µM unless noted
row,Compound,growth
1,NS(=O)(=O)c1cnccc1-n1ccc(=O)c(S(N)(=O)=O)c1,55.9%
2,CC(=O)N(Cc1ccccc1)c1nc2ccc(O)c(CN(C)C)c2s1,105%
3,COc1cccc(C=Nc2cc(C(C)C)c(O)cc2C)c1O,85.9%
4,COc1cc2cc3c(=O)n4c(cc5cc(OC)ncc54)c(=O)n3c2cn1,89.3%
5,OC1OC(COC(c2ccccc2)(c2ccccc2)c2ccccc2)C(O)C(O)C1O (stereo not given),97.4%
6,COC(=O)c1ccc(-n2cc(CCCOS(=O)(=O)c3ccc(F)cc3)nn2)cc1,99.6%
7,CCOC1=C(Cl)C(=O)C(OCC)=C(Cl)C1=O,52.3%
8,COc1ccc(OC)c(/C=C/C(=O)N/N=C/c2ccccc2)c1,46.3%
9,C#CCNC(=O)[C@]1(C)CCC[C@@]2(C)[C@H]1CC=C1C=C(C(C)C)CC[C@@H]12,131%
10,N#Cc1ccc(OC(=O)Nc2c(Cl)cc(Cl)cc2Cl)cc1,102%
11,COc1ccc2[nH]c(C(=O)OCc3ccc4cccc(O)c4n3)cc2c1,-36.8% (active)
12,Cc1cc(Nc2cccc(F)c2)nc(NCc2ccccc2)n1,24.1%
13,N#Cc1c(-c2ccc(Br)cc2)nc2c(N=Nc3ccc(S(N)(=O)=O)cc3)c(N)nn2c1N,38.1%
14,O=S(=O)(Nc1ccc2ccccc2c1)N1CCCCC1,85.1%
15,O=C(O)c1cccc(-n2ncc(Cl)c(Cl)c2=O)c1,107%
16,COC(=O)c1nc(-c2ccc(C)cc2)oc1Sc1ccc(C)cc1,91.4%
17,CCC(c1ccc(OC)cc1)C(CC)c1ccc(O)c(CN2CCCCC2)c1 (stereo not given),52.6%
18,Cc1nc2cc(Nc3nc(Nc4ccc(F)cc4)nc(-c4ccc(Cl)cc4)n3)ccc2n1Cc1ccccc1,-29.6% (active)
19,COc1ccc2c(c1OC)OCC(CN(C)C)C2=O (stereo not given),40.1%
20,Cc1cccc(C)c1NCc1nnc(-c2ccco2)o1,97.5%

row,Compound,growth
1,COc1ccc2c(c1)Oc1nc(N)c(C#N)c(N)c1C2Sc1ccc(SC)cc1 (stereo not given),-22.3% (active)
2,CCCc1n(Cc2ccc3ccccc3c2)c2ccccc2[n+]1Cc1ccc2ccccc2c1,-64.2% (active)
3,CCOC(=O)CNS(=O)(=O)CC(=O)c1ccccc1,102%
4,CCCCNc1nc(NC(C)(C)C)nc(NC(C)(C)C)n1,36.6%
5,COc1ccc(/C(=C\c2cc(OC)c(OC)c(OC)c2)C(=O)N2CCNCC2)cc1,98%
6,C[C@H]1[C@H]2C3=CC[C@@H]4[C@@]5(C)C/C(=C/c6ccco6)C(=O)C(C)(C)[C@@H]5CC[C@@]4(C)[C@]3(C)CC[C@@]2(C(=O)N2CCOCC2)CC[C@@H]1C,14.7%
7,O=C(Cc1ccc(NC(=O)c2cccc(Cl)c2)cc1)NCc1ccccc1,-14% (active)
8,O=C1/C(=N\c2cc(=O)[nH]n2S(=O)(=O)c2ccccc2)Nc2ccccc21,102%
9,NC1(CO)COC(c2ccccc2)OC1 (stereo not given),89.2%
10,CC(CCC(=O)O)(NC(=O)c1ccc([N+](=O)[O-])cc1)C(=O)O (stereo not given),94.9%
11,c1ccc(N(c2ccccc2)c2ccccc2)cc1,94.2%
12,Fc1cccc(F)c1C#Cc1ccc2cccnc2c1,74.6%
13,CC(C)(C)c1ccc(S(=O)(=O)N[C@H]2CC[C@H]3[C@@H]4CCc5cc(O)c([N+](=O)[O-])cc5[C@H]4CC[C@]23C)cc1,60.7%
14,Cc1ccc(C2SCC(=O)N2Cc2ccccc2)cc1 (stereo not given),96.1%
15,Nc1ncnc2c1C(c1ccc([N+](=O)[O-])cc1)c1sc3c(F)cccc3c1O2 (stereo not given),97.2%
16,COc1ccc(-c2n[nH]c(=O)c3nc(NC(=S)Nc4ccc(Oc5ccccc5)cc4)sc23)cc1,92.9%
17,COc1cc2c(c(OC)c1OC)-c1ccc(N)c(=O)cc1[C@@H](NC(C)=O)CC2,3.69% (active)
18,Clc1cccc(Cc2cn3cc(-c4ccccc4)nc3s2)c1,66.1%
19,O=C(O)C(c1ccccc1)C(O)c1ccccc1 (stereo not given),97.8%
20,COc1ccc(/C=C/c2nc(NCCCN(C)C)c3ccccc3n2)cc1,88.3%

# From PubChem BioAssay (NCI)
